The results in this text go back to PMC5540273 (PLoS ONE, 2017).

Molecules are shown by their SMILES.

Among the test systems are NEK6; NEK7; NEK9; NLK; PAK1; PAK2; PAK3; PAK4; PAK6; PAK7; PDGFRA; PDGFRB; PDPK1; PFTAIRE2.
Holding throughout (conditions): concentration: 1 μM, replicates: in singlicate; n = 1
The next assay has as its system T1, NIK.
T1 construct: gene MAP3K14

The next assay deals with T2, NIM1.
T2 construct: gene MGC42105

The next assay relates to T3, OSR1.
T3 construct: gene OXSR1

A further assay has as its system T4, PCTK1.
T4 construct: gene CDK16

The next assay relates to T5, PCTK2.
T5 construct: gene CDK17

The subject of another assay is T6, PCTK3.
T6 construct: gene CDK18
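Further: KINOMEscan kinase panel screen.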

Regarding `COc1ccc(CNC(=O)NC2CCN(c3ccnc(Nc4ccc(OC)cc4)n3)C2)cc1` (stereo not drawn) [GSK1379727], the “%Inh” value in the assay with NEK6 is 0%; in the assay with NEK7 it was 0%; in the assay with NEK9 it was 6%; with NIK, 17%; in the assay on NIM1, 33%; in the assay on NLK, 24%. The “%Inh” value in the assay with OSR1, in the assay on PAK1, with PAK2, in the assay with PAK3, in the assay on PAK4 and in the assay on PAK6 was 0% throughout. Further, the “%Inh” value in the assay on PAK7 is listed as 1%; in the assay with PCTK1, 0%; in the assay with PCTK2, 0%; in the assay on PCTK3 it was 4%; in the assay on PDGFRA it was 0%; in the assay with PDGFRB, 20%. Moreover, the entries for the “%Inh” value in the assay on PDPK1 and in the assay with PFTAIRE2 were 0% and 7%, respectively.
As for `CC(C)(C)n1cnc2c(N)ncnc21` [SKF-97359], the “%Inh” value is recorded as 0% in the assay with NEK6; 0% in the assay with NEK7; 0% with NEK9; 33% in the assay with NIK; 17% in the assay on NIM1; 2% in the assay on NLK. The “%Inh” value with OSR1 was determined as 0%; in the assay with PAK1, 0%; in the assay on PAK2, 0%; in the assay with PAK3, 0%; with PAK4 it was 21%; in the assay with PAK6, 0%. The “%Inh” value in the assay with PAK7 turned out to be 6%; with PCTK1 it was 0%; in the assay on PCTK2, 0%; in the assay on PCTK3, 0%; with PDGFRA it was 0%; in the assay with PDGFRB, 0%. Besides, the “%Inh” value in the assay with PDPK1 was 0%; in the assay with PFTAIRE2 it was 8%.
Take `CCc1nc(-c2cccc(C)c2)c(-c2ccnc(NCc3ccccc3)c2)s1`: the “%Inh” value with NEK6 is recorded as 0%; in the assay on NEK7, 0%; in the assay on NEK9, 0%; in the assay on NIK it was 0%; with NIM1, 0%; in the assay on NLK it was 21%. Further, the “%Inh” value with OSR1 came to 0%; in the assay on PAK1, 30%; in the assay on PAK2, 27%; with PAK3, 22%; in the assay with PAK4 it was 22%; in the assay on PAK6, 11%. For the same molecule, the “%Inh” value in the assay on PAK7 was found to be 0%; in the assay on PCTK1, 0%; in the assay on PCTK2, 13%; in the assay on PCTK3 it was 0%; in the assay on PDGFRA it was 30%; with PDGFRB, 39%. In addition, the “%Inh” value worked out at 3% in the assay with PDPK1 and 7% in the assay on PFTAIRE2.
In the case of `CCn1cnc2c(N)ncnc21` [GW345098], the “%Inh” value in the assay with NEK6 was found to be 29%; in the assay on NEK7, 14%; in the assay on NEK9, 0%; in the assay with NIK it was 6%; in the assay on NIM1, 0%; in the assay on NLK, 37%. The “%Inh” value in the assay with OSR1 came to 0%; in the assay on PAK1 it was 9%; with PAK2, 0%; in the assay on PAK3, 58%; in the assay with PAK4, 6%; in the assay on PAK6, 13%. In addition, the “%Inh” value in the assay on PAK7 worked out at 11%; in the assay on PCTK1 it was 0%; in the assay with PCTK2 it was 0%; in the assay on PCTK3, 0%; in the assay with PDGFRA, 0%; in the assay with PDGFRB it was 24%. Besides, the “%Inh” value in the assay with PDPK1 amounted to 11%; in the assay on PFTAIRE2 it was 3%.
`Cc1cn2c(=O)cc(N3CCOCC3)nc2n1Cc1cccc(Cl)c1Cl` [GSK2334006]: the “%Inh” value was determined as 18% with NEK6; 0% in the assay on NEK7; 8% in the assay on NEK9; 0% in the assay on NIK; 7% in the assay with NIM1; 9% in the assay with NLK. In addition, the “%Inh” value is given as 1% in the assay with OSR1; 12% with PAK1; 10% with PAK2; 15% in the assay with PAK3; 0% in the assay on PAK4; 2% with PAK6. In addition, the “%Inh” value in the assay on PAK7 is given as 0%; in the assay with PCTK1, 5%; with PCTK2, 9%; in the assay with PCTK3, 13%; in the assay on PDGFRA it was 0%; in the assay with PDGFRB it was 31%. Further, the “%Inh” value was determined as 25% in the assay with PDPK1 and 22% in the assay on PFTAIRE2.
With `CN(C(=O)c1ccc(-c2cc(-c3c[nH]nc3-c3ccccn3)ccn2)cc1)C1CCOCC1` [GW810083], the “%Inh” value in the assay on NEK6 was found to be 6%; with NEK7, 6%; with NEK9, 18%; with NIK it was 29%; with NIM1 it was 20%; in the assay with NLK, 0%. In addition, the “%Inh” value with OSR1 was found to be 0%; with PAK1, 0%; in the assay on PAK2, 0%; in the assay on PAK3 it was 0%; in the assay with PAK4, 28%; in the assay with PAK6, 0%. In addition, the “%Inh” value in the assay on PAK7 was determined as 16%; with PCTK1, 0%; in the assay with PCTK2, 0%; with PCTK3, 0%; with PDGFRA, 4%; in the assay on PDGFRB, 0%. Also, the “%Inh” value in the assay with PDPK1 is 0%; with PFTAIRE2, 29%.
As to `Fc1ccc(-c2ncn(CCCN3CCOCC3)c2-c2ccccn2)cc1` [SB-211742], the “%Inh” value in the assay on NEK6 is 15%; with NEK7, 0%; in the assay on NEK9, 0%; with NIK it was 0%; in the assay with NIM1, 0%; with NLK it was 0%. Besides, the “%Inh” value in the assay with OSR1 is reported as 0%; in the assay with PAK1, 0%; in the assay with PAK2, 0%; in the assay with PAK3, 0%; in the assay on PAK4 it was 0%; in the assay on PAK6, 8%. Besides, the “%Inh” value amounted to 0% with PAK7; 0% with PCTK1; 2% in the assay with PCTK2; 0% in the assay on PCTK3; 0% with PDGFRA; 0% in the assay with PDGFRB. The “%Inh” value was 0% with PDPK1 and 20% in the assay with PFTAIRE2.
On to `Cl.Oc1cccc(Nc2ccnc3cc(-c4ccncc4)ccc23)c1` [GW494601], for which the “%Inh” value in the assay with NEK6 was determined as 0%; in the assay on NEK7 it was 0%; with NEK9, 0%; in the assay with NIK, 30%; in the assay with NIM1, 0%; in the assay with NLK, 66%. In addition, the “%Inh” value with OSR1 turned out to be 0%; in the assay on PAK1, 0%; with PAK2 it was 0%; in the assay on PAK3 it was 33%; with PAK4, 0%; in the assay on PAK6, 0%. Also, the “%Inh” value with PAK7 worked out at 14%; in the assay on PCTK1, 0%; in the assay with PCTK2, 0%; in the assay on PCTK3 it was 18%; with PDGFRA it was 98.5%; in the assay on PDGFRB, 99.5%. The “%Inh” value in the assay with PDPK1 is recorded as 0%; with PFTAIRE2, 2%.
Take `c1ccc(-c2cc(-c3c[nH]nc3-c3ccccn3)ccn2)cc1` [GW576604]: the “%Inh” value in the assay with NEK6 is reported as 0%; in the assay on NEK7, 0%; in the assay with NEK9, 17%; in the assay with NIK, 24%; in the assay with NIM1, 20%; in the assay on NLK it was 44%. The “%Inh” value is reported as 0% with OSR1; 16% in the assay with PAK1; 13% with PAK2; 16% with PAK3; 0% in the assay on PAK4; 0% in the assay with PAK6. Further, the “%Inh” value in the assay on PAK7 turned out to be 0%; in the assay on PCTK1 it was 0%; in the assay with PCTK2 it was 0%; in the assay with PCTK3 it was 36%; in the assay on PDGFRA, 0%; with PDGFRB it was 17%. The “%Inh” value is 0% in the assay with PDPK1 and 16% in the assay with PFTAIRE2.
Consider `CCCCCc1nc2c(N)ncnc2n1CCCCC` [SKF-97255], for which the “%Inh” value is recorded as 2% in the assay with NEK6; 0% with NEK7; 0% in the assay with NEK9; 0% with NIK; 27% in the assay on NIM1; 0% with NLK. Also, the “%Inh” value amounted to 0% in the assay on OSR1; 12% in the assay with PAK1; 67% in the assay on PAK2; 4% with PAK3; 6% with PAK4; 0% in the assay with PAK6. In addition, the “%Inh” value in the assay on PAK7 is 0%; with PCTK1, 0%; with PCTK2, 0%; in the assay on PCTK3, 0%; with PDGFRA, 0%; in the assay on PDGFRB, 73%. For the same molecule, the “%Inh” value with PDPK1 and with PFTAIRE2 was 0% each time.
Take `Cn1ccc2ncnc(Oc3ccc(NC(=O)Nc4ccncc4)c(Cl)c3)c21`: the “%Inh” value in the assay with NEK6, in the assay with NEK7, in the assay on NEK9, in the assay with NIK, in the assay on NIM1 and with NLK was 0% each time. The “%Inh” value came out at 0% with OSR1; 16% in the assay with PAK1; 2% in the assay with PAK2; 0% with PAK3; 3% with PAK4; 1% in the assay with PAK6. The “%Inh” value in the assay with PAK7 came to 0%; in the assay with PCTK1, 0%; with PCTK2, 0%; in the assay on PCTK3, 0%; with PDGFRA, 27%; in the assay with PDGFRB, 16%. The “%Inh” value in the assay on PDPK1 is 36%; with PFTAIRE2, 0%.
On to `COCCNC(=O)c1ccc(-c2cc(C(=O)NC3CC3)cc(F)c2C)cc1` [GW868318], for which the “%Inh” value in the assay with NEK6 came out at 22%; in the assay with NEK7 it was 0%; in the assay on NEK9 it was 0%; with NIK, 48%; in the assay on NIM1, 59%; with NLK it was 11%. Also, the “%Inh” value is listed as 30% in the assay on OSR1; 20% with PAK1; 49% in the assay on PAK2; 27% in the assay with PAK3; 20% in the assay on PAK4; 18% in the assay on PAK6. Moreover, the “%Inh” value amounted to 24% with PAK7; 8% in the assay on PCTK1; 0% in the assay on PCTK2; 20% in the assay on PCTK3; 32% in the assay with PDGFRA; 51% with PDGFRB. For the same molecule, the results for the “%Inh” value with PDPK1 and with PFTAIRE2 were 8% and 0%, respectively.
